# From PubChem BioAssay (EPA / NIEHS)
# Records with an inconclusive call do not appear. Calls of active or inactive are those of the source. How the source made its calls, unless noted: active means hit-call score of the fitted dose curve at least 0.9, where 1 is the maximum; inactive means score below 0.9.
# What was measured:
# [1] = BSK_4H_Eotaxin3: BioMAP Diversity Plus: 4H Assay for Eotaxin 3 Biomarker Activity (AID 2283000); conditions: primary human endothelial cells (HUVEC); actives raise or lower the signal;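 on outcome: CCL26 protein level quantified by ELISA in parallel with SRB cytotoxicity check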
# Procedure, shortened: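 Endothelial primary cells (human umbilical vein) exposed to compound for 24 h. ELISA detection of Eotaxin-3.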
# [2] = biological target: human Peroxisome Proliferator-activated Receptor alpha (PPARa), PPARA (gene 5465) (UniProt Q07869); assay: ATG_PPARa_TRANS: Attagene TRANS-FACTORIAL HepG2 Assay for human Peroxisome Proliferator-activated Receptor alpha (PPARa) (AID 2283001; active means hit-call score of the fitted dose curve at least 0.9, where 1 is the maximum;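 on AC50: potency for gain of reporter signal over DMSO so agonist or activator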)
# Chain of human Peroxisome Proliferator-activated Receptor alpha (PPARa), PPARA (gene 5465) (Q07869 whole entry, looked up, the tested form may be a part): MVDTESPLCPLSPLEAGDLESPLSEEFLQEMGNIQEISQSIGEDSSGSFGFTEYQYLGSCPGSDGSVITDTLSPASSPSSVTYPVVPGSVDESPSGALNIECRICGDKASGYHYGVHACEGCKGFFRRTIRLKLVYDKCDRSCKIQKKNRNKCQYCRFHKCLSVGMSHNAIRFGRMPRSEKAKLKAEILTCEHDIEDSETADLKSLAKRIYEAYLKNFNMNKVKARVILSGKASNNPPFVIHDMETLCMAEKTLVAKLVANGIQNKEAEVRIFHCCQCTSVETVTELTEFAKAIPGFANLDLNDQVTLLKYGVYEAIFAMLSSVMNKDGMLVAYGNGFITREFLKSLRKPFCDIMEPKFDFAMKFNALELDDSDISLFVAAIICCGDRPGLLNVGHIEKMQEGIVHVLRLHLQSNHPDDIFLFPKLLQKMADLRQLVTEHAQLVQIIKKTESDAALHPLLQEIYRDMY
# Procedure, shortened: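 Measures transcriptional activity of an exogenous chimeric PPARa-Gal4 protein in transiently transfected HepG2 cells after 24 h dosing. Reporter mRNA quantified via RT-PCR and capillary electrophoresis; DMSO served as negative control.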
# [3] = read-out: Intercellular Adhesion Molecule 1 (ICAM1), ICAM1 (gene 3383); assay: BSK_3C_ICAM1: BioMAP Diversity Plus: 3C Assay for Intercellular Adhesion Molecule 1 (ICAM1) Biomarker Activity (AID 2283003); conditions: primary human endothelial cells (HUVEC); actives raise or lower the signal
# Procedure, shortened: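 Human vascular endothelial primary cells, 3C conditions, 24 h treatment. ICAM-1 by ELISA.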
# [4] = biological target: human Retinoic Acid Receptor beta (RARb), RARB (gene 5915) (UniProt P10826); assay: ATG_RARb_TRANS: Attagene TRANS-FACTORIAL HepG2 Assay for human Retinoic Acid Receptor beta (AID 2283004; active means hit-call score of the fitted dose curve at least 0.9, where 1 is the maximum)
# Chain of human Retinoic Acid Receptor beta (RARb), RARB (gene 5915) (P10826 whole entry, looked up, the tested form may be a part): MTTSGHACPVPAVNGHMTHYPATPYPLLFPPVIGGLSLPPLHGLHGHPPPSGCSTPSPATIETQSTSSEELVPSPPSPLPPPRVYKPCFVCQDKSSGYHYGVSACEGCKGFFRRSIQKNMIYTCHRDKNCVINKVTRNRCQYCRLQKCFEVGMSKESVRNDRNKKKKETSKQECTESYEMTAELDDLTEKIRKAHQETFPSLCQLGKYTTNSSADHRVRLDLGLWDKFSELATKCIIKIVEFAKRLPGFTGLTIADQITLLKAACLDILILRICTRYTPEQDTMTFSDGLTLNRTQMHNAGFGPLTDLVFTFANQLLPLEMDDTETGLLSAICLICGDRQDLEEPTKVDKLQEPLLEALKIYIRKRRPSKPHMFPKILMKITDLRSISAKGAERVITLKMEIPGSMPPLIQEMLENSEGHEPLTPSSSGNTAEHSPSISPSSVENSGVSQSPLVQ
# Procedure, shortened: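 HepG2, transient MRTU transfection, NR–Gal4 chimera, 24 h treatment; RT-PCR plus CE fluorescence detection of reporter mRNA; gain of signal vs DMSO.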
# [5] = BSK_3C_Proliferation: Cell Proliferation Assessment in the BioMAP Diversity Plus: 3C Assay (AID 2283006); conditions: primary human endothelial cells (HUVEC);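 on AC50: potency may reflect either rise or fall in cell number versus DMSO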
# Procedure, shortened: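 Proliferation of human vascular endothelial primary cells after 48 h dosing, quantified as SRB-stained protein at 560 nm relative to DMSO.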
# [6] = biological target: human Retinoic Acid Receptor gamma (RARg), RARG (gene 5916) (UniProt P13631); assay: ATG_RARg_TRANS: Attagene TRANS-FACTORIAL HepG2 Assay for human Retinoic Acid Receptor gamma (RARg) (AID 2283009; active means hit-call score of the fitted dose curve at least 0.9, where 1 is the maximum)
# Chain of human Retinoic Acid Receptor gamma (RARg), RARG (gene 5916) (P13631 whole entry, looked up, the tested form may be a part): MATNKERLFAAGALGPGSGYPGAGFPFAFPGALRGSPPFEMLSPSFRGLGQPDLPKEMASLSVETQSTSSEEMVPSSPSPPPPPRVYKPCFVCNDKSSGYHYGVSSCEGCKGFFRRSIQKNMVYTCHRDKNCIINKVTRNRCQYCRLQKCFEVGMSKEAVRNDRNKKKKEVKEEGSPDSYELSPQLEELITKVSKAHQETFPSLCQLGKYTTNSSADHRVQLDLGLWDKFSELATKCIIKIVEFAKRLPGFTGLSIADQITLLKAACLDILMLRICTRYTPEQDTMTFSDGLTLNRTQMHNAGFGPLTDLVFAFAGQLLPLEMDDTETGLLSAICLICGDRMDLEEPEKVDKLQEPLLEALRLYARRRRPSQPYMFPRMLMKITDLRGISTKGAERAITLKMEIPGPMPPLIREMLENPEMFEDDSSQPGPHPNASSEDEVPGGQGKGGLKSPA
# Procedure, shortened: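 HepG2, RARg-GAL4 TRANS system, 24 h exposure; reporter mRNA by RT-PCR + CE fluorescence; increase over DMSO.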
# [7] = read-out: E-selectin (Homo sapiens) (UniProt P16581); assay: BSK_3C_Eselectin: BioMAP Diversity Plus: 3C Assay for Eselectin Biomarker Activity (AID 2283015); conditions: primary human endothelial cells (HUVEC); actives raise or lower the signal;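 on outcome: cell surface E-selectin protein quantified by ELISA 24 h after dosing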
# Procedure, shortened: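 Human vascular endothelium from umbilical vein is exposed to test chemicals for 24 h. E-selectin levels are read by ELISA and compared with DMSO controls.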
# [8] = read-out: Interleukin-1 alpha (IL1a), IL1A (gene 3552); assay: BSK_BE3C_IL1a: BioMAP Diversity Plus: BE3C Assay for Interleukin-1 alpha (IL1a) Biomarker Activity (AID 2283016); conditions: primary human bronchial epithelial cells; actives raise or lower the signal
# Procedure, shortened: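 Cultures of primary human bronchial epithelial cells receive test chemical. After 24 h, IL-1a is quantified by ELISA, while parallel wells are fixed in TCA and SRB-stained for total protein. Changes in either direction are fitted relative to DMSO.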
# [9] = read-out: Monocyte Chemoattractant Protein-1 (MCP1), CCL2 (gene 6347); assay: BSK_3C_MCP1: BioMAP Diversity Plus: 3C Assay for Monocyte Chemoattractant Protein-1 (MCP1) Biomarker Activity (AID 2283017); conditions: primary human endothelial cells (HUVEC); actives raise or lower the signal
# Procedure, shortened: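 Endothelial cells from human umbilical vein are dosed with chemical, cultured 24 h, then assayed for MCP-1 by ELISA; both increases and decreases are modelled against DMSO controls.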
# [10] = read-out: Monocyte Chemoattractant Protein-1 (MCP1), CCL2 (gene 6347); assay: BSK_4H_MCP1: BioMAP Diversity Plus: 4H Assay for Monocyte Chemoattractant Protein-1 (MCP1) Biomarker Activity (AID 2283018); conditions: primary human endothelial cells (HUVEC); actives raise or lower the signal
# Procedure, shortened: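 Readout: MCP-1 ELISA on compound-treated HUVEC, sampled 24 h post-dosing. Baseline and negative control DMSO; bidirectional fit. Overt toxicity checked alongside by sulforhodamine B protein staining at time of biomarker measurement.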
# [11] = read-out: Human Leukocyte Antigen - DR isotype (HLADR), HLA-DRA (gene 3122); assay: BSK_3C_HLADR: BioMAP Diversity Plus: 3C Assay for Human Leukocyte Antigen - DR isotype (HLADR) Biomarker Activity (AID 2283019); conditions: primary human endothelial cells (HUVEC); actives raise or lower the signal;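 on outcome: ELISA of cell-surface HLA-DR on HUVEC 24 h after dosing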
# Procedure, shortened: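 Endothelial cells from human umbilical vein are treated with test chemical; after 24 h, HLA-DR levels are measured by ELISA. Data are fitted in both directions using DMSO as the baseline.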
# [12] = biological target: human Peroxisome Proliferator-activated Receptor delta (PPARd), PPARD (gene 5467) (UniProt Q03181); assay: ATG_PPARd_TRANS: Attagene TRANS-FACTORIAL HepG2 Assay for human Peroxisome Proliferator-activated Receptor delta (PPARd) (AID 2283002; active means hit-call score of the fitted dose curve at least 0.9, where 1 is the maximum)
# Chain of human Peroxisome Proliferator-activated Receptor delta (PPARd), PPARD (gene 5467) (Q03181 whole entry, looked up, the tested form may be a part): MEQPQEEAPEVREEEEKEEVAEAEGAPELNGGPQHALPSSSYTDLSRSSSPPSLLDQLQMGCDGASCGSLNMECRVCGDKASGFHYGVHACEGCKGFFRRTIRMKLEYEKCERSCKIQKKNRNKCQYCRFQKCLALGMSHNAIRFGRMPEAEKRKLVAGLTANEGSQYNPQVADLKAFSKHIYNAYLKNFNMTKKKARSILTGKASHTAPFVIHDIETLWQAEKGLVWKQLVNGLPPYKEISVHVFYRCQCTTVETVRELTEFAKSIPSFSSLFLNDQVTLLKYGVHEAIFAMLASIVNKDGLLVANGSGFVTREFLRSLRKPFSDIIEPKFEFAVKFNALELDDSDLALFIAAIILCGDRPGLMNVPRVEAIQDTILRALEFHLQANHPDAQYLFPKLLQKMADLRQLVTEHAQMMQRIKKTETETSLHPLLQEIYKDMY
# Procedure, shortened: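 Read-out: reporter mRNA induction, quantified by fluorescent RT-PCR products resolved by capillary electrophoresis. Human HepG2 liver cells carried transiently transfected Gal4-UAS reporter constructs with chimeric NR-Gal4 fusions. Cells were dosed for 24 h; DMSO served as baseline.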
# [13] = biological target: Nuclear receptor subfamily 1 group I member 2 (Homo sapiens) (UniProt O75469); assay: ATG_PXR_TRANS: Attagene TRANS-FACTORIAL HepG2 Assay for human Pregnane X Receptor (PXR) (AID 2283008; active means hit-call score of the fitted dose curve at least 0.9, where 1 is the maximum)
# Chain of Nuclear receptor subfamily 1 group I member 2 (Homo sapiens) (O75469 whole entry, looked up, the tested form may be a part): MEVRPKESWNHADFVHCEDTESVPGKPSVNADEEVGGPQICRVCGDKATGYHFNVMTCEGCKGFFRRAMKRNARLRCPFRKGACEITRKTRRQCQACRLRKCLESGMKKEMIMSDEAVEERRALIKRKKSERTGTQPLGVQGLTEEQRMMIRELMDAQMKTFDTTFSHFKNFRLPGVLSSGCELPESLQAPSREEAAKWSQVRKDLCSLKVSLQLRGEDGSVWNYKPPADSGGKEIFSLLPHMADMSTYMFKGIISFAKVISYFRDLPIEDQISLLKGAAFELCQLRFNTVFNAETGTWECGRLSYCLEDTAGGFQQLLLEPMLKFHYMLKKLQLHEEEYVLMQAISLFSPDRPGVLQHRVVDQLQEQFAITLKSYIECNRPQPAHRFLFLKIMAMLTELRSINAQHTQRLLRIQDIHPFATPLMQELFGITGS
# Procedure, shortened: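 Fluorescence intensity of FAM-labelled, HpaI-digested reporter amplicons, separated by capillary electrophoresis, quantifies induction. HepG2 cells with PXR-Gal4 trans-reporter system were exposed 24 h; DMSO defines baseline.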
# [14] = biological target: human RAR-related Orphan Receptor beta (RORb), RORB (gene 6096) (UniProt Q92753); assay: ATG_RORb_TRANS: Attagene TRANS-FACTORIAL HepG2 Assay for human RAR-related Orphan Receptor beta (RORb) (AID 2283010; active means hit-call score of the fitted dose curve at least 0.9, where 1 is the maximum)
# Chain of human RAR-related Orphan Receptor beta (RORb), RORB (gene 6096) (Q92753 whole entry, looked up, the tested form may be a part): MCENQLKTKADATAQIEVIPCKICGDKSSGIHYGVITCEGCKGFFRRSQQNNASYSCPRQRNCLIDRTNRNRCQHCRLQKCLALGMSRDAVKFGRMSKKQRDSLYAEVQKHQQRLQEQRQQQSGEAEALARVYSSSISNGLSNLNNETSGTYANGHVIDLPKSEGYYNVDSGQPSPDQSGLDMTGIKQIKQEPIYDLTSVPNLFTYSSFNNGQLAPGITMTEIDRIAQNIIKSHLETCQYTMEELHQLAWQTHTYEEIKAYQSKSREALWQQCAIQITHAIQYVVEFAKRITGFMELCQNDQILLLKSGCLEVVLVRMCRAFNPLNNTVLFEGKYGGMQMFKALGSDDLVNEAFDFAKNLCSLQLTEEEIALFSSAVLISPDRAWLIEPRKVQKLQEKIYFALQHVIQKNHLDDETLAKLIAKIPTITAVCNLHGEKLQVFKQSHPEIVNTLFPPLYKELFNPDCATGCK
# Procedure, shortened: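 In this TRANS-format test, human HepG2 cells express chimeric NR-Gal4 fusion proteins driving GAL4-UAS reporters. After 24 h dosing, reporter transcripts are measured by fluorescent RT-PCR/capillary electrophoresis, with DMSO as negative control.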
# [15] = biological target: Retinoic acid receptor RXR-alpha (Homo sapiens) (UniProt P19793); assay: ATG_RXRa_TRANS: Attagene TRANS-FACTORIAL HepG2 Assay for human Retinoid X Receptor alpha (RXRa) (AID 2283012; active means hit-call score of the fitted dose curve at least 0.9, where 1 is the maximum)
# Chain of Retinoic acid receptor RXR-alpha (Homo sapiens) (P19793 whole entry, looked up, the tested form may be a part): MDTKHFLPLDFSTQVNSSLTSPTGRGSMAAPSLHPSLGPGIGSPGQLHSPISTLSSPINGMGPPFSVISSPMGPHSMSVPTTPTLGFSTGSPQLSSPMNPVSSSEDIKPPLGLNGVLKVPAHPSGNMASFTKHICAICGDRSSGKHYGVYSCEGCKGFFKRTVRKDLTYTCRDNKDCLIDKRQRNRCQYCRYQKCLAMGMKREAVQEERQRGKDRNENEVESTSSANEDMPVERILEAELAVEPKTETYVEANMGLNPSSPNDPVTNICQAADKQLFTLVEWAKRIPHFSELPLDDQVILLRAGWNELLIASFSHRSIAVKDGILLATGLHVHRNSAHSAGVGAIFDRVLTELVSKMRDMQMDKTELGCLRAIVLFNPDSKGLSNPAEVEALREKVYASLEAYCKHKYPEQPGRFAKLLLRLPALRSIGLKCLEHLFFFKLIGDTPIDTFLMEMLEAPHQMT
# Procedure, shortened: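 Cells (HepG2) carried transiently transfected GAL4-responsive reporter units. Following a 24 h chemical incubation, reporter mRNA induction was read via RT-PCR fragment analysis; DMSO served as negative control and baseline.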
# [16] = biological target: Retinoic acid receptor alpha (Homo sapiens) (UniProt P10276); assay: ATG_RARa_TRANS: Attagene TRANS-FACTORIAL HepG2 Assay for human Retinoic Acid Receptor alpha (RARa) (AID 2283005; active means hit-call score of the fitted dose curve at least 0.9, where 1 is the maximum)
# Chain of Retinoic acid receptor alpha (Homo sapiens) (P10276 whole entry, looked up, the tested form may be a part): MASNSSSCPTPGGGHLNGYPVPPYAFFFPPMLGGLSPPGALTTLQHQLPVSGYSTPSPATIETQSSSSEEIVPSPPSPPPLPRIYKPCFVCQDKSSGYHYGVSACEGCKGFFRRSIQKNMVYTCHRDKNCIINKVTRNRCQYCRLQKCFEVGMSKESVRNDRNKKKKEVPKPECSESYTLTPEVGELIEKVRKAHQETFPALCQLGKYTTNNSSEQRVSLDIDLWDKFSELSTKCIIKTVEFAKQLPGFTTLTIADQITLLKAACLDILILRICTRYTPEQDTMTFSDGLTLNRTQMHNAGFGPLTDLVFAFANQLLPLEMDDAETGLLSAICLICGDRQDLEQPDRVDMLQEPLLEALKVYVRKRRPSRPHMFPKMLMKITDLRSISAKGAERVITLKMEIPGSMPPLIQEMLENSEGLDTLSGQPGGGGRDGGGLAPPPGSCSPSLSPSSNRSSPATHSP
# Procedure, shortened: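 HepG2 transiently transfected with multiplex GAL4-UAS reporter units including a human RARa–GAL4 chimera; 24 h compound exposure. Reporter mRNA quantified by RT-PCR, 6-FAM labeling and capillary electrophoresis; gain of signal versus DMSO.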
# [17] = biological target: Peroxisome proliferator-activated receptor gamma (Homo sapiens) (UniProt P37231); assay: ATG_PPARg_TRANS: Attagene TRANS-FACTORIAL HepG2 Assay for human Peroxisome Proliferator-activated Receptor-gamma (PPARg) (AID 2283007; active means hit-call score of the fitted dose curve at least 0.9, where 1 is the maximum)
# Procedure, shortened: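 HepG2 cells are transiently transfected with GAL4-UAS reporter units driven by chimeric NR-Gal4 fusions and dosed for 24 h. Reporter mRNA is quantified by RT-PCR, 6-FAM labelling, HpaI digestion and capillary electrophoresis. Induction is scored against DMSO.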
# [18] = biological target: human RAR-related Orphan Receptor gamma (RORg), RORC (gene 6097) (UniProt P51449); assay: ATG_RORg_TRANS: Attagene TRANS-FACTORIAL HepG2 Assay for human RAR-related Orphan Receptor gamma (RORg) (AID 2283011; active means hit-call score of the fitted dose curve at least 0.9, where 1 is the maximum)
# Chain of human RAR-related Orphan Receptor gamma (RORg), RORC (gene 6097) (P51449 whole entry, looked up, the tested form may be a part): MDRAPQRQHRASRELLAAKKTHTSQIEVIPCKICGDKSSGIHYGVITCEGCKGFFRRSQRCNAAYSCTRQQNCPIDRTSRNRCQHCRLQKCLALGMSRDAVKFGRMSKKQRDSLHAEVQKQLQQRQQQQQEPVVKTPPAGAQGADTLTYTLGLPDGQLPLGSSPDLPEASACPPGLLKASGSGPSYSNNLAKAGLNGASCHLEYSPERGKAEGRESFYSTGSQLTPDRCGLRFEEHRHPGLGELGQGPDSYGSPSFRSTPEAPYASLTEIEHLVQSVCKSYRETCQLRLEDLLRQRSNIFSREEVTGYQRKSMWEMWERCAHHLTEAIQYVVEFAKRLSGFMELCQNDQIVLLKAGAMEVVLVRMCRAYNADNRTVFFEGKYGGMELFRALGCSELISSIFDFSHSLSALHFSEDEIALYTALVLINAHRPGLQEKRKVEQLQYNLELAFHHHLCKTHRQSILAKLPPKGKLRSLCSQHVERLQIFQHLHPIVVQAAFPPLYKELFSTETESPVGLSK
# Procedure, shortened: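 Activity is scored as increase in GAL4-UAS reporter mRNA over DMSO, detected by fluorescent RT-PCR and capillary electrophoresis in HepG2 cells transiently expressing a RORg-Gal4 chimera, 24 h after dosing.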
# [19] = biological target: human Retinoid X Receptor beta (RXRb), RXRB (gene 6257) (UniProt P28702); assay: ATG_RXRb_TRANS: Attagene TRANS-FACTORIAL HepG2 Assay for human Retinoid X Receptor beta (RXRb) (AID 2283013; active means hit-call score of the fitted dose curve at least 0.9, where 1 is the maximum)
# Chain of human Retinoid X Receptor beta (RXRb), RXRB (gene 6257) (P28702 whole entry, looked up): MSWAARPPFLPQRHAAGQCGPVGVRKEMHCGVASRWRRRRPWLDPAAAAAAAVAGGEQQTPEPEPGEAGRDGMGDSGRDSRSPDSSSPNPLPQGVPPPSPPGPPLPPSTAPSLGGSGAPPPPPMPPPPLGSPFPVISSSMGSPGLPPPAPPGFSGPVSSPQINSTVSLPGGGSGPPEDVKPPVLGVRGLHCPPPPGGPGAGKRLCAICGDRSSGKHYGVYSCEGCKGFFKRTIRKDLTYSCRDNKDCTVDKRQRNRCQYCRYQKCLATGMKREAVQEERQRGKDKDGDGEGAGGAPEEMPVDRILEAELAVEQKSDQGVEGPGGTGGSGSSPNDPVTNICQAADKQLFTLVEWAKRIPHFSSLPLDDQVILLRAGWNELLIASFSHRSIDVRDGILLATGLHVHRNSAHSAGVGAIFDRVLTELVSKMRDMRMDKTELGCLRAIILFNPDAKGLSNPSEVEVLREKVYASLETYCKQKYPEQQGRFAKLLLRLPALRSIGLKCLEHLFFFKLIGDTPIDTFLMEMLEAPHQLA
# Procedure, shortened: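 Multiplexed TRANS reporter assay in HepG2; 24 h dosing; reporter mRNA by RT-PCR/CE fluorescence; gain-of-signal relative to DMSO.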
# [20] = biological target: human Thyroid Receptor alpha (THRa1), THRA (gene 7067) (UniProt P10827); assay: ATG_THRa1_TRANS: Attagene TRANS-FACTORIAL HepG2 Assay for human Thyroid Receptor alpha (THRa1) (AID 2283014; active means hit-call score of the fitted dose curve at least 0.9, where 1 is the maximum)
# Procedure, shortened: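 First, HepG2 cells receive multiple GAL4-UAS reporter units and the chimeric receptor. They are then dosed for 24 h, after which RNA is reverse-transcribed, amplified, labelled, HpaI-cut and sized by capillary electrophoresis; gain relative to DMSO is scored.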
structure (smiles),measurement,setting,value
CCCCCCCCCCO,outcome,[1],inactive
same,AC50,[2],128 µM (active)
same,outcome,[3],inactive
same,outcome,[4],inactive
same,AC50,[5],33 µM (active)
same,outcome,[6],inactive
same,outcome,[7],inactive
same,outcome,[8],inactive
same,outcome,[9],inactive
same,outcome,[10],inactive
same,outcome,[11],inactive
COc1ccc2c(c1)c(CC(=O)O)c(C)n2C(=O)c1ccc(Cl)cc1,outcome,[1],inactive
same,outcome,[2],inactive
same,outcome,[12],inactive
same,outcome,[3],inactive
same,outcome,[5],inactive
same,outcome,[13],inactive
same,outcome,[14],inactive
same,outcome,[15],inactive
same,outcome,[7],inactive
same,outcome,[8],inactive
same,outcome,[9],inactive
same,outcome,[10],inactive
same,outcome,[11],inactive
CCCCC(CC)COC(=O)CC(C(=O)OCC(CC)CCCC)S(=O)(=O)O (stereo unspecified),AC50,[1],36.5 µM (active)
same,outcome,[2],inactive
same,outcome,[12],inactive
same,AC50,[3],31.5 µM (active)
same,outcome,[4],inactive
same,outcome,[16],inactive
same,AC50,[5],30.6 µM (active)
same,AC50,[17],7.56 µM (active)
same,AC50,[13],0.678 µM (active)
same,outcome,[6],inactive
same,outcome,[14],inactive
same,outcome,[18],inactive
same,outcome,[15],inactive
same,outcome,[19],inactive
same,AC50,[7],38.1 µM (active)
same,AC50,[8],11.6 µM (active)
same,AC50,[9],31.4 µM (active)
same,AC50,[10],29.3 µM (active)
same,AC50,[11],37.9 µM (active)
Oc1ccc2c(c1)OC[C@@H](N1CCC(O)(c3ccc(F)cc3)CC1)[C@H]2O,outcome,[1],inactive
same,outcome,[2],inactive
same,outcome,[12],inactive
same,outcome,[3],inactive
same,outcome,[16],inactive
same,outcome,[5],inactive
same,AC50,[13],13.6 µM (active)
same,outcome,[6],inactive
same,outcome,[15],inactive
same,outcome,[19],inactive
same,outcome,[7],inactive
same,outcome,[8],inactive
same,outcome,[9],inactive
same,outcome,[10],inactive
same,outcome,[11],inactive
Cc1ccc(C(C)C)c(O)c1,outcome,[1],inactive
same,outcome,[2],inactive
same,outcome,[3],inactive
same,outcome,[4],inactive
same,outcome,[5],inactive
same,outcome,[13],inactive
same,outcome,[6],inactive
same,outcome,[18],inactive
same,outcome,[15],inactive
same,AC50,[19],40.6 µM (active)
same,outcome,[20],inactive
same,outcome,[7],inactive
same,outcome,[8],inactive
same,outcome,[9],inactive
same,outcome,[10],inactive
same,outcome,[11],inactive
CCNc1cccc(C)c1,outcome,[1],inactive
same,outcome,[2],inactive
same,outcome,[12],inactive
same,outcome,[3],inactive
same,outcome,[16],inactive
same,outcome,[5],inactive
same,outcome,[13],inactive
same,outcome,[6],inactive
same,outcome,[14],inactive
same,outcome,[15],inactive
same,outcome,[19],inactive
same,outcome,[20],inactive
same,outcome,[7],inactive
same,outcome,[8],inactive
same,outcome,[9],inactive
same,outcome,[10],inactive
same,outcome,[11],inactive
FC(F)(F)C(F)(F)C(F)(F)C(F)(F)C(F)(F)C(F)(F)CCI,outcome,[1],inactive
same,outcome,[2],inactive
same,outcome,[12],inactive
same,outcome,[3],inactive
same,outcome,[16],inactive
same,outcome,[5],inactive
same,outcome,[13],inactive
same,outcome,[6],inactive
same,outcome,[14],inactive
same,outcome,[18],inactive
same,outcome,[15],inactive
same,outcome,[19],inactive
same,outcome,[7],inactive
same,outcome,[8],inactive
same,outcome,[9],inactive
same,outcome,[10],inactive
same,outcome,[11],inactive
CCCCCCCC=O,outcome,[1],inactive
same,outcome,[2],inactive
same,outcome,[12],inactive
same,outcome,[3],inactive
same,outcome,[5],inactive
same,outcome,[13],inactive
same,outcome,[14],inactive
same,outcome,[19],inactive
same,outcome,[7],inactive
same,outcome,[8],inactive
same,outcome,[9],inactive
same,outcome,[10],inactive
same,outcome,[11],inactive
